# The sample as a whole holds a higher share of hits than the screen did.
# KDM4E inh: JMJD2E (human) inhibition; B2RXH2; JMJD2E catalytic domain, FDH-coupled NADH fluorescence (FDH is formaldehyde dehydrogenase); Potency, µM (top dose mostly 57.1 µM), inactives show at the top dose activity change, negative = inhibition, most hits filed as inhibitors; actives 1.6% (n = 230,000); AID 2147; active = well fitted inhibition curve with a large enough effect, not every such curve was filed as active; inconclusive = small, poorly fitted or top-dose-only effect, or another doubt; inactive = no such curve, though single readings can be large or run the other way;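 also: 0% = wells with enzyme and -100% = buffer wells without enzyme; nearly all actives have a fitted effect of over 50% in size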
# GCN5L2 inh: inhibitors of human GCN5L2 histone acetyltransferase. GCN5L2 HAT assay, ThioGlo1 CoA-SH fluorescence. Potency, µM (top dose mostly 58.9 µM), for the others: at the highest dose activity change, negative = inhibition, actives largely listed as inhibitors. actives 0.21% (n = 390,000). AID 504327
# Target sequence (Q92830 whole entry, looked up): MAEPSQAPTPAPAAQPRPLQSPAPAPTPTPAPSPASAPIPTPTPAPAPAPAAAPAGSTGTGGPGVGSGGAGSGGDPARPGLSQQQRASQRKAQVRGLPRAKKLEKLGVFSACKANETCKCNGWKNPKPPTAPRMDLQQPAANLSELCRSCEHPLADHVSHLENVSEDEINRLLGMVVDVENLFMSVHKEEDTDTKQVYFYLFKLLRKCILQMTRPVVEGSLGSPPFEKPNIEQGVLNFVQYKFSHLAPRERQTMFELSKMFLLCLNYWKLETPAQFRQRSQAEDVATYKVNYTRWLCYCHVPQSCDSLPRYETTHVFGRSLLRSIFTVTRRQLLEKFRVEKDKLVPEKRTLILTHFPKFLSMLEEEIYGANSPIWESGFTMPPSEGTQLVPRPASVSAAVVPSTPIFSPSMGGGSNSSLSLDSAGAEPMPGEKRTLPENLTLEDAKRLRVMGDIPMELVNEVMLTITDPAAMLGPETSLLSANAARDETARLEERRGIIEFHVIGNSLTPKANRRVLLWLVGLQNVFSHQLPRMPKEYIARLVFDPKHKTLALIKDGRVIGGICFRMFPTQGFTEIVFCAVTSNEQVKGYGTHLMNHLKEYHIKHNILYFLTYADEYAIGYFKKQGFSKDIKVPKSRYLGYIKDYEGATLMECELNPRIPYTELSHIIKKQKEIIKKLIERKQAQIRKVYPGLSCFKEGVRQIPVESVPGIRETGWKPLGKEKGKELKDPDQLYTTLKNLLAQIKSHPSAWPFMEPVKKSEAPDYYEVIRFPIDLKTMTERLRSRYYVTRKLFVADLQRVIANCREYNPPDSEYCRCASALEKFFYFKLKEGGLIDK
#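 Titration-based screen in which CoA formation is detected via maleimide probe ThioGlo1 (50uM) turning fluorescent on thiol reaction; substrates H3(1-25) 75uM and acetyl-CoA 70uM, GCN5L2 20nM, 20 min incubation at room temperature.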
# TDP1 inh: inhibitors of human tyrosyl-DNA phosphodiesterase TDP1; Q9NUW8; recombinant TDP1, AlphaScreen DNA substrate cleavage; Potency, µM (titrated, usually from 130 µM), for inactives: top-dose activity change, negative = inhibition, hits mostly inhibitors; actives 0.28% (n = 350,000); AID 485290; also: nearly all actives have a fitted effect of over 40% in size
#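 Signal: AlphaScreen proximity between streptavidin donor and anti-FITC acceptor beads on intact substrate. Reaction: Tdp1 1 nM, substrate 15 nM final, 5 min RT after 15 min compound preincubation.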
# APEX1 inh: blocks human APE1 abasic DNA cleavage; actives 0.35% (n = 350,000); AID 2517; P27695; recombinant APE1, TAMRA/BHQ-2 abasic DNA cleavage fluorescence; Potency, µM (series often up to 65.8 µM), without a hit: at the highest dose activity change, negative = inhibition, usual class: inhibitors;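 also: plate controls were vehicle for no effect and reference inhibitor for full effect; nearly all actives have a fitted effect of over 55% in size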
#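 APE1 at 0.75 nM final was preincubated with compound 15 min at room temperature, then 50 nM double-stranded THF abasic-site substrate (5'-TAMRA/3'-BHQ-2) was added. Fluorescence (ex 525/em 598 nm) was read kinetically; third-minus-first read gave activity.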
# BLM helicase inh: Bloom syndrome helicase (human) inhibition; actives 0.2% (n = 350,000); recombinant BLM DNA unwinding, fluorescence dequenching; P54132; AID 2528; Potency, µM (titrated, usually from 56.1 µM), for the others: top-dose activity change, negative = inhibition, usual class: inhibitors;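 also: plate controls were vehicle for no effect and no enzyme for full effect; nearly all actives have a fitted effect of over 35% in size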
# RECQ1 inh: RECQ1 (human) helicase inhibition. Potency, µM (top dose mostly 57.3 µM), for the others: at the highest dose activity, negative = inhibition, usual class: inhibitors. P46063. actives 0.54% (n = 240,000). RECQ1 DNA unwinding, red fluorescence kinetic read. AID 2549;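 also: plate controls were vehicle for no effect and no enzyme for full effect; nearly all actives have a fitted effect of over 30% in size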
#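 RECQ1T1 50 nM; forked duplex (20 bp + 30-nt ss tails) 200 nM, ATP 2 mM final; pH 8.0, 2 mM MgCl2, 2.5 ug/ml poly(dI-dC); 15 min compound preincubation; discontinuous kinetic read over 2 h at RT.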
# Active calls of the source: *; i = inactive; ? = inconclusive; . = not tested or not shown; ! = not active in a repeat; [ ] = remark or other dose. Unless noted, calls follow the shape of the dose curve; as a rule, active = well fitted curve in the direction sought with a large enough effect; inconclusive = small, poorly fitted or top-dose-only effect, or another doubt; inactive = no such curve, though single readings can be large; an effect the other way counts as inactive or inconclusive. Unless noted, % is scaled to controls: 0 for no effect and ±100 for the full control effect; potency is read from the fitted curve at half-maximal effect.
SMILES,KDM4E inh,GCN5L2 inh,TDP1 inh,APEX1 inh,BLM helicase inh,RECQ1 inh
CCOC(=O)c1c(NS(=O)(=O)c2ccccc2)n(CCCOC)c2nc3ccccc3nc12,?,22µM*,-4%,?,5.6µM*,-2%
O=[N+]([O-])/N=C1\NCCN1Cc1ccc(Cl)nc1,.,.,.,-2%,.,.
Cc1ccc(N2C(=O)NC(=O)/C(=C\C=C\c3ccco3)C2=O)cc1C,-11%,-14%,-5%,5%,-3%,28µM*
O=[N+]([O-])c1cc(O)c(O)c([N+](=O)[O-])c1,10µM*,?,7%,?,-8%,?
COc1cc2c(c(OC)c1OC)-c1ccc(OC)c(=O)cc1[C@@H](NC=O)CC2,.,?,4%,-4%,1%,-12%
CC(=O)CC(c1ccccc1)c1c(O)c2ccccc2oc1=O (configuration not stated),?,1%,7%[56.1 µM],34%,-1%,i
CC(=O)c1cccc(OCC(O)CN2CC=C(c3ccccc3)CC2)c1 (configuration not stated),16µM*,-7%,-8%,-5%,-10%,-3%
CC1=C(C(=O)O)N2C(=O)[C@@H](NC(=O)CCCC(=O)O)[C@H]2SC1,-3%,-9%,-4%,-1%,-2%,-15%
O=C1OC(c2ccc(O)c(S(=O)(=O)O)c2)(c2ccc(O)c(S(=O)(=O)O)c2)c2c(Br)c(Br)c(Br)c(Br)c21,.,28µM*,-9%,18%,37%,-11%
Cn1c(-c2ccccc2)c(P(=S)(c2ccccc2)c2ccccc2)c2ccccc21,.,.,0%,.,.,.
NC(Cc1ccc(N(CCCl)CCCl)cc1)C(=O)O (configuration not stated),20µM*!,-5%,6%,-3%,-15%,-9%
O=C1NC(=S)N(c2ccc(F)cc2)C(=O)/C1=C/c1ccco1,.,5.6µM*,.,0.21µM*,3.2µM*,.
ClC(Cl)(Cl)C(Cl)(Cl)Cl,.,.,13%,4%,.,-8%
COc1ccc(CCn2c(O)c(/C=N/NC(=O)c3ccncc3)c(=O)[nH]c2=O)cc1OC,10µM*,-7%,8%,-4%,-12%,-12%
CC[C@@H]1C(=O)OC[C@@H]1Cc1cncn1C,.,0%,.,5%,.,.
Cc1ccc(-n2sc3ccccc3c2=O)cc1,28µM*,7.1µM*,7%,4%,-1%,-1%
C=C(C)[C@H]1CN[C@H](C(=O)O)[C@H]1CC(=O)O,-29%,32µM*!,-5%[56.1 µM],0%,2%,-8%
CN1CCN(c2ccc([N+](=O)[O-])c3no[n+]([O-])c23)CC1,14µM*,-4%,.,-10%,-7%,-10%
COP(=S)(OC)SCn1nnc2ccccc2c1=O,?,40µM*,13%,-5%,2%,-2%
Cc1ncc(CN2CCCC(C(=O)c3cccc(OC(C)C)c3)C2)s1 (configuration not stated),11%,20µM*,2%,-2%,-2%,i
CCC(=O)Nc1cc(C(=O)O)ccc1S(=O)(=O)c1ccc(C)cc1,-23%,-19%,20µM*,?,19%,?
CN1CCC[C@H]1c1cccnc1,-5%,-24%,5%[56.1 µM],20%,0%,-9%
Nc1ccc(N)cc1,.,10%,17%,?,-15%,-17%
Cc1ncc(C[n+]2csc(CCOP(=O)(O)O)c2C)c(N)n1,.,-3%,15%,.,4%,.
CC[C@H](C)[C@H](NC(=O)[C@@H](N)Cc1ccc(O)cc1)C(=O)NCC(=O)N[C@@H](CO)C(=O)N[C@@H](CCCN=C(N)N)C(N)=O,.,20%,6%,-4%,2%,-12%
SMILES,KDM4E inh,GCN5L2 inh,TDP1 inh,APEX1 inh,BLM helicase inh,RECQ1 inh
COC(=O)COc1ccc(C[C@@H](C)NC[C@H](O)c2cccc(Cl)c2)cc1,.,45%,8%,5%,7%,-8%
COC(C)(C)CCCC(C)C/C=C/C(C)=C/C(=O)OC(C)C (configuration not stated),1%,-1%,16µM*!,-7%,1%,9%
C[C@H]1CC[C@]2(NC1)O[C@H]1C[C@H]3[C@@H]4CC[C@H]5C[C@@H](O)CC[C@]5(C)[C@H]4CC[C@]3(C)[C@H]1[C@@H]2C,.,.,.,-4%,.,.
O=C1C2C3CCC(O3)C2C(=O)N1CCO (configuration not stated),-4%,-16%,.,8%,-3%,i
c1ccc(-c2ccccc2)cc1,.,.,14%,13%,.,1%
CN(C)C(CSC(N)=O)CSC(N)=O,.,-8%,17%,-2%,-5%,-9%
C(=C\c1ccccc1)/CN1CCN(CCOC(c2ccccc2)c2ccccc2)CC1,.,-22%,21%,-5%,.,3%
CCOC(=O)CCCc1cc[c]([Sb](=[O])([OH])[OH])cc1,.,.,0.25µM*,.,.,.
COc1ccc2c3c1O[C@H]1[C@@H](O)C=C[C@H]4[C@@H](C2)NCC[C@@]341,.,.,.,-3%,.,.
CC(=O)OCC1=C(C(=O)[O-])N2C(=O)[C@@H](NC(=O)CCC[C@@H](N)C(=O)[O-])[C@H]2SC1.[Zn+2],28µM*,.,?,-1%,.,i
Cc1ccc(-n2c(O)c(/C=N/N3CCCCC3c3cccnc3)c(=O)[nH]c2=S)cc1 (configuration not stated),0%,7%,5%,-6%,-5%,32µM*
CSc1ncc(/C=C2/C(=O)NC(=O)N(C)C2=O)cn1,25µM*,-9%,-3%,-4%,-1%,?
CNC[C@H](O)c1ccc(O)c(OC)c1,-5%[25.5 µM],10%[21.4 µM],10%[21 µM],2%[21 µM],-3%[21.4 µM],i
CCCCC(=O)N/N=C/c1c(O)n(CC)c(=S)[nH]c1=O,?,0%,8%,-2%,4%,i
O=C(c1cccc(C(F)(F)F)c1)C1CCCN(Cc2ncc[nH]2)C1 (configuration not stated),0%,0.16µM*,-2%,-2%,-7%,i
CCCCCCC(=O)N/N=C/c1c(O)n(CCCC)c(=S)[nH]c1=O,18µM*,-1%,8%,-4%,-5%,-3%
COc1cccc(-n2c(O)c(C=NCCN3CCOCC3)c(=O)[nH]c2=O)c1,4%,14µM*,2%,0%,-3%,-3%
CC[C@@H]1C(=O)OC[C@@H]1Cc1cncn1C,25µM*!,-3%,8%,3%,0%,-3%
Cc1cccc(-n2c(C)n[nH]c2=S)c1C,7%,.,.,23%,-3%,i

# Source: PubChem BioAssay (National Center for Advancing Translational Sciences (NCATS))
